Results: ChEMBL document CHEMBL1961873, “Compounds: GSK PKIS; Assays: Nanosyn kinase panel” (2012)

How the values were obtained:
[1] = tested on: Proto-oncogene tyrosine-protein kinase receptor Ret (Homo sapiens), P07949 [Y791F]; conditions: at 1 µM
[2] = molecular target: Macrophage-stimulating protein receptor (Homo sapiens) (UniProt Q04912); conditions: at 0.1 µM
[3] = molecular target: Macrophage-stimulating protein receptor (Homo sapiens) (UniProt Q04912); conditions: at 1 µM
[4] = molecular target: Proto-oncogene tyrosine-protein kinase ROS (Homo sapiens) (UniProt P08922); conditions: at 0.1 µM
Proto-oncogene tyrosine-protein kinase ROS (Homo sapiens), sequence (P08922 whole entry): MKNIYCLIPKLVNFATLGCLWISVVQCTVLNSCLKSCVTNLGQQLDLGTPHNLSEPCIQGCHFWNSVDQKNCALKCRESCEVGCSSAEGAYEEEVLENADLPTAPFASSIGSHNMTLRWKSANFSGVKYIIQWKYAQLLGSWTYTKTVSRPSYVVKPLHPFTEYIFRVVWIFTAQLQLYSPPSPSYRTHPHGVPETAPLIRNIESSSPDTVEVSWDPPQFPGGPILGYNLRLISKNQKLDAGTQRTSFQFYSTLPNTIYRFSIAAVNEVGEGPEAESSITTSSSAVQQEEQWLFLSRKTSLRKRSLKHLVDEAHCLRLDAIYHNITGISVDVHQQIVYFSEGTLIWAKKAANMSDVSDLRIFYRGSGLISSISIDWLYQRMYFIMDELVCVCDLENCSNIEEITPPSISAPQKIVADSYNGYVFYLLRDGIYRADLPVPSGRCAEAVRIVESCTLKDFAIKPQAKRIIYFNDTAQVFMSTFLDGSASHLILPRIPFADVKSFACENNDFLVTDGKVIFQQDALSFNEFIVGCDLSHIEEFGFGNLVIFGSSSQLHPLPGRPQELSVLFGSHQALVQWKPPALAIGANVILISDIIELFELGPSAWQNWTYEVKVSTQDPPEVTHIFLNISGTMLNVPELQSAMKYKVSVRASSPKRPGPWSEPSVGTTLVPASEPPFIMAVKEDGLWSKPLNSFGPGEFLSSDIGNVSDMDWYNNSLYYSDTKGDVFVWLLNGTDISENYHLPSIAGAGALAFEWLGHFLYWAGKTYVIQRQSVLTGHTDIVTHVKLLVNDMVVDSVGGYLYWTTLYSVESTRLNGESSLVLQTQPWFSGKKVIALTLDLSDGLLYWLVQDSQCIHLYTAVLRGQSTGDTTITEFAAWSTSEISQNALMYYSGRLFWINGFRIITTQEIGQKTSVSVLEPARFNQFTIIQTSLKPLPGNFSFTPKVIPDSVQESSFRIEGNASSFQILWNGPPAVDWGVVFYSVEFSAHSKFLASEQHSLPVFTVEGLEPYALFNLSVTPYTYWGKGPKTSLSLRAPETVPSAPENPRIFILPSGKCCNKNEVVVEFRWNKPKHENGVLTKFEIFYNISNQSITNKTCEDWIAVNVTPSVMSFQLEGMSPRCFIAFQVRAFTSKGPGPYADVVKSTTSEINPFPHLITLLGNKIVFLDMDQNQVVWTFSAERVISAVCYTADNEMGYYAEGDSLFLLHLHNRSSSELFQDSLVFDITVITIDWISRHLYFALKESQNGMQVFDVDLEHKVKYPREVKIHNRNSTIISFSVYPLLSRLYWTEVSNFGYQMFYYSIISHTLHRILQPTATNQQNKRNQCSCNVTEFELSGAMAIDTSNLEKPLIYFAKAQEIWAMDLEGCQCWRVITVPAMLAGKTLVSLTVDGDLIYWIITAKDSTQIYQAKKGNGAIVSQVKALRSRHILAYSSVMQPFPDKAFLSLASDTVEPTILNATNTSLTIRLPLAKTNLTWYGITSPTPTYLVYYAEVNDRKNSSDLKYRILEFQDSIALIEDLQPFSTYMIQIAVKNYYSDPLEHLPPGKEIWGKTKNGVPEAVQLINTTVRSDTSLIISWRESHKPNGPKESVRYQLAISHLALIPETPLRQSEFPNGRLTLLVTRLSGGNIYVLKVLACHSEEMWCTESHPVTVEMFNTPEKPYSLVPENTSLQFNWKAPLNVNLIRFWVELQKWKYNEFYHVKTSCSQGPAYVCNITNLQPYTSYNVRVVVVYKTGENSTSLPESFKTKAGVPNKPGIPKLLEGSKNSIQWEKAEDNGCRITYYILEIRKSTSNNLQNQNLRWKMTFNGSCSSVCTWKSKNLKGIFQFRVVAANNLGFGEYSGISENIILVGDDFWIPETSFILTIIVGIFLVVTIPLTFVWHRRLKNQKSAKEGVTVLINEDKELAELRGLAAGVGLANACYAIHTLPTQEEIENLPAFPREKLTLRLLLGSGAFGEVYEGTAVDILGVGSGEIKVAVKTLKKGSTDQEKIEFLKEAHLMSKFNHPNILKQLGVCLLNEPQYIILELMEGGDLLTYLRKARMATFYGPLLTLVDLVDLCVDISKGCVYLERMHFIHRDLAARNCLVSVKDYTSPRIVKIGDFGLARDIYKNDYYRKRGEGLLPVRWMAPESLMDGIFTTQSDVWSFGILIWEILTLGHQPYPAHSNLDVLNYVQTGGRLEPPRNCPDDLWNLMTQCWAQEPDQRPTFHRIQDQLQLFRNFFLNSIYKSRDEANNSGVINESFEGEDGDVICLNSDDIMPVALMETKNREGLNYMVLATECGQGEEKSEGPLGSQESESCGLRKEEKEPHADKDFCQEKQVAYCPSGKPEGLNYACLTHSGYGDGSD

[5] = molecular target: Proto-oncogene tyrosine-protein kinase ROS (Homo sapiens) (UniProt P08922); conditions: at 1 µM
[6] = molecular target: Proto-oncogene tyrosine-protein kinase Src (Homo sapiens) (UniProt P12931); conditions: at 0.1 µM
Proto-oncogene tyrosine-protein kinase Src (Homo sapiens), sequence (P12931 2-536 limits assumed): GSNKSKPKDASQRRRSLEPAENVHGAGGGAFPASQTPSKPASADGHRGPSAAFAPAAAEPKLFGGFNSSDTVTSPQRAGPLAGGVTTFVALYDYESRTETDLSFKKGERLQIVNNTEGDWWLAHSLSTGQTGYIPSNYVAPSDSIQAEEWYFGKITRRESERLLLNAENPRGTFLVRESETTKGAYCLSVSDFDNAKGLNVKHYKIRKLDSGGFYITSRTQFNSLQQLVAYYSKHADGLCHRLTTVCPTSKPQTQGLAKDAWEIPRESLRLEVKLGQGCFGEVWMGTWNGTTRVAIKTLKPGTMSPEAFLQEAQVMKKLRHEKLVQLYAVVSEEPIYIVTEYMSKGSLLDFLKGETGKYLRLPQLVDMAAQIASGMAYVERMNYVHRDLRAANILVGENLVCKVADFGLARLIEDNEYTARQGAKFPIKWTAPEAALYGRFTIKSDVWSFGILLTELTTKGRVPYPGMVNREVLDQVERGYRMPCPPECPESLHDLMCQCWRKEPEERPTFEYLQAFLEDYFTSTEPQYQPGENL

[7] = molecular target: Proto-oncogene tyrosine-protein kinase Src (Homo sapiens) (UniProt P12931); conditions: at 1 µM
[8] = molecular target: Tyrosine-protein kinase Srms (Homo sapiens) (UniProt Q9H3Y6); conditions: at 0.1 µM
Tyrosine-protein kinase Srms (Homo sapiens), sequence (Q9H3Y6 whole entry): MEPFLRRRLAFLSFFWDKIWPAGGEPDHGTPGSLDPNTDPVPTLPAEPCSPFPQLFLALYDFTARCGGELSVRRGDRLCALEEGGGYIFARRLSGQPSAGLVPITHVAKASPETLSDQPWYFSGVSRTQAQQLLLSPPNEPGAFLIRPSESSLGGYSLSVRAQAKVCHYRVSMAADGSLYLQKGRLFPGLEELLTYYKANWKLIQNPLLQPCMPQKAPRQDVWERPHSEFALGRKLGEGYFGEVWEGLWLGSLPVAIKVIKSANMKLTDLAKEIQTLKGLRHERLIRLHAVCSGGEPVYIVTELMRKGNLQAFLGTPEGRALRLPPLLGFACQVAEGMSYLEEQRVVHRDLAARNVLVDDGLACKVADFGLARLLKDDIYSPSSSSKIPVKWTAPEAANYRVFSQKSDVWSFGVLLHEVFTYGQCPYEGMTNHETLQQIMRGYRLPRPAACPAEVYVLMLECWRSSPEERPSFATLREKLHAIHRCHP

[9] = molecular target: Tyrosine-protein kinase Srms (Homo sapiens) (UniProt Q9H3Y6); conditions: at 1 µM
[10] = molecular target: Tyrosine-protein kinase SYK (Homo sapiens) (UniProt P43405); conditions: at 0.1 µM;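 further: reported percentages are mean inhibition values for SYK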

Proto-oncogene tyrosine-protein kinase receptor Ret (Homo sapiens), P07949 [Y791F], sequence (P07949 whole entry Y791F): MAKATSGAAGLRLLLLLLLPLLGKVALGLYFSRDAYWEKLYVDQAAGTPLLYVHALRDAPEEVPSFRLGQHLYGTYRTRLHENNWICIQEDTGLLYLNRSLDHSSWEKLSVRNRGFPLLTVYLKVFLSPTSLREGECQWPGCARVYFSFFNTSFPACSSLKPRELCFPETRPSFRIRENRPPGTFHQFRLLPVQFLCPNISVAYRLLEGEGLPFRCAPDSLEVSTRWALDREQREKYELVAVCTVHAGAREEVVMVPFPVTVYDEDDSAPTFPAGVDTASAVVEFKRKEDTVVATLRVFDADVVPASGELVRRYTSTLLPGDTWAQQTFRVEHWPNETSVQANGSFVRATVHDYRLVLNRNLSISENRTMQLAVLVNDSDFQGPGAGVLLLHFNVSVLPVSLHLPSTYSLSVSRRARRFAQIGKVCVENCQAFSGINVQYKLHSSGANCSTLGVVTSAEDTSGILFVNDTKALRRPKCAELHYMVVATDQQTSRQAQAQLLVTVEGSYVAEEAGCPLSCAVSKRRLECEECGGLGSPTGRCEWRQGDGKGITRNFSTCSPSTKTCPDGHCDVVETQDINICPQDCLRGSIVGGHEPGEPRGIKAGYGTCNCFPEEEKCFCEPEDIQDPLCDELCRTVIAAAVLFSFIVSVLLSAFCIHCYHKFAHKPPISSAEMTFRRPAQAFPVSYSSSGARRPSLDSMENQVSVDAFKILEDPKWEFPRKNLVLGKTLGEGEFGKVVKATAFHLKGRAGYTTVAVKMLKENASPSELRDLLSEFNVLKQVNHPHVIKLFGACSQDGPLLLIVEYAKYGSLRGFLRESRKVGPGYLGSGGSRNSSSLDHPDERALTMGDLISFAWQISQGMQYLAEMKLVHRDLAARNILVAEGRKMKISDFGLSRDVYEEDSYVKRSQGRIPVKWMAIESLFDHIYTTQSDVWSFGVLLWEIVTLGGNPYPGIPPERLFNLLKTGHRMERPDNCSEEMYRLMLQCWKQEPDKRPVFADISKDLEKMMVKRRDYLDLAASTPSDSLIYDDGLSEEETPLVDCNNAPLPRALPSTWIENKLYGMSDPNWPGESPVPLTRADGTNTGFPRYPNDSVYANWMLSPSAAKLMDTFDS

| Structure (SMILES) | inhibition [1] | inhibition [2] | inhibition [3] | inhibition [4] | inhibition [5] | inhibition [6] | inhibition [7] | inhibition [8] | inhibition [9] | inhibition [10] |
| --- | --- | --- | --- | --- | --- | --- | --- | --- | --- | --- |
| NC(=O)c1sc(-n2cnc3cc(C(F)(F)F)ccc32)cc1OCc1ccccc1Br | 7.07% | 0.35% | -1.59% | 4.23% | 5.52% | 3.37% | 2.02% | 0.27% | 0.76% | 0.79% |
| Fc1ccc(-c2ncn(C3CCNCC3)c2-c2ccnc(Oc3ccccc3)n2)cc1 | 4.13% |  | -0.69% | 2.25% | 4.83% | 1.52% | 2.45% | -0.96% | -0.16% | 2.45% |
| NS(=O)(=O)c1ccc(N/C=C2\C(=O)Nc3ccc4ncsc4c32)cc1 | 69% | 7.83% | 39.2% | 6.11% | 17% | 12.2% | 42.9% | -3.95% | -1.72% | -2.47% |
| COc1cccc(-n2ncc3c(N/N=C/c4ccncc4)ncnc32)c1 | 65.9% | 12.4% | 60.9% | 10.2% | 76% | 49.1% | 87.3% | 1.22% | 14.3% | -2.07% |
| CCn1c(-c2nonc2N)nc2c(C#CC(C)(C)O)ncc(OC[C@@H]3CCCN3)c21 | 28.5% | 1.97% | -2.78% | -0.22% | 0.45% | -0.2% | -2.58% | 1.63% | 0.87% | -0.6% |
| COc1cccc(COc2cc(-n3cnc4ccccc43)sc2C(N)=O)c1 | 11.6% | -1.15% | 1.23% | 1.62% | 3.74% | -0.77% | -2.52% | -2.46% | -1.46% | -0.33% |
| COc1cc2c(cc1Nc1nc(Nc3ccsc3C(N)=O)c3cc[nH]c3n1)N(C(=O)CN(C)C)CCC2 | 7.35% | 2.97% | 11.5% | 82.1% | 82.1% | 8.11% | 6.64% | 5.79% | 3.93% | 10.9% |
| CCn1c(-c2nonc2N)nc2c(C#CCN)ncc(OCCCN)c21 | 15.8% | -2.05% | -3.31% | 3.3% | 4.46% | -2.04% | -4.29% | 1.1% | 1.96% | 8.99% |
| Cc1cc(-c2ccco2)cc(C)c1/C=C/c1cncc(-c2nn[nH]n2)c1 | 2.75% | 1.68% | -0.11% | 2.71% | 3.62% | 2.38% | 2.91% | 0.76% | 3.61% | 0.05% |
| Nc1nonc1-c1nc2cnccc2n1C1CCCCC1 | 13.2% | 13.1% | -1.49% | 5.33% | 35.9% | 1.24% | -1.17% | 1.53% | 2.59% | 3.45% |
| CCn1c(-c2nonc2N)nc2c(C#CC(C)(C)O)nc(O[C@@H](CN)c3ccccc3)cc21 | 80.3% | 1.9% | 3.42% | 2.61% | 11.1% | 2.84% | 20.9% | 4.6% | 0.15% | 1.9% |
| NS(=O)(=O)c1ccc(-c2ccc3c(NC(=O)C4CC4)n[nH]c3c2)cc1 | 5.85% | 5.07% | 8.99% | 1.18% | 2.15% | 1.32% | 4.59% | -2.44% | -0.4% | -0.58% |
| CCn1c(-c2nonc2N)nc2c(C#CC(C)(C)O)ncc(OCC3CCNCC3)c21 | 33.5% | 0.01% | 7.68% | 3.89% | 5.45% | -0.03% | 8.65% | 0.75% | 1.57% | 0.62% |
| COc1cc(C=NNc2ncnc3c2cnn3Cc2ccccc2)ccc1O | 28.4% | -1.32% | 12.5% | 2.7% | 16.4% | 31.2% | 76.5% | -0.22% | 4.66% | 4.57% |
